The record followed here is PubChem BioAssay (Tox21).

Test [1] is described as follows: qHTS RealTime-Glo MT Cell Viability Assay in HEK293 cells - 40 hour (AID 1224874). Note: nearly all actives have a fitted effect of over 50% in size. The settings on record: RealTime-Glo luminescence; max response: stronger effect = lower value. In outline: (§1)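 HEK293 cells mixed with RealTime-Glo reagents (NanoLuc plus cell-permeant prosubstrate) at 600 cells/well, preincubated 5 h at 37 C/5% CO2, then given 23 nL compound in DMSO. Nonlytic luminescence from viable cells was read at 0, 8, 16, 24, 32 and 40 h.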
(qHTS replaces the single test concentration by a dilution series.)

The nature of test [2]: A CellTox Green Cytotoxicity Assay to monitor cytotoxicity in HEK293 cells - 24 hour (AID 1224875). For activity change: series mostly up to about 77 µM. Note: nearly all actives have a fitted effect of over 45% in size. Note: potency is the fitted concentration of half-maximal effect. The essentials: (§2)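 HEK293 cells premixed with CellTox Green dye were seeded at 600 cells/well and left 5 h at 37 C/5% CO2 before pin transfer of 23 nL compound in DMSO. Fluorescence from dye bound to dead-cell DNA was read during 40 h treatment.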
Test [3] can be described thus: A CellTox Green Cytotoxicity Assay to monitor cytotoxicity in HepG2 cells - 16 hour (AID 1224876). Note: nearly all actives have a fitted effect of over 45% in size. In outline:
(§3)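 HepG2 cells were seeded together with the CellTox Green dye at 600 cells/well, left 5 h at 37 C/5% CO2, then given compounds in DMSO. Fluorescence from dye bound to dead-cell DNA was read repeatedly over 40 h of treatment at 37 C.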

The nature of test [4]: qHTS RealTime-Glo MT Cell Viability Assay in HepG2 cells - 32 hour (AID 1224877). Note: nearly all actives have a fitted effect of over 55% in size. The essentials: (§4)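 HepG2 cells (600/well) were dispensed with RealTime-Glo reagents, incubated 5 h at 37 °C, then treated with compounds in DMSO for up to 40 h. Nonlytic NanoLuc luminescence reflecting viable cells was read at each stated time point.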
Test [5] can be described thus: A CellTox Green Cytotoxicity Assay to monitor cytotoxicity in HepG2 cells - 24 hour (AID 1224878). Note: nearly all actives have a fitted effect of over 45% in size. In outline:
as §3

The nature of test [6]: A CellTox Green Cytotoxicity Assay to monitor cytotoxicity in HepG2 cells - 40 hour (AID 1224879). Note: nearly all actives have a fitted effect of over 40% in size. Note: potency is the fitted concentration of half-maximal effect. In outline:
as §3

Test [7] can be described thus: qHTS RealTime-Glo MT Cell Viability Assay in HEK293 cells - 0 hour (AID 1224880). Note: top concentration of the series differs between compounds; nearly all actives have a fitted effect of over 45% in size. The essentials:
as §1

Test [8] can be described thus: A CellTox Green Cytotoxicity Assay to monitor cytotoxicity in HEK293 cells - 32 hour (AID 1224881). Note: nearly all actives have a fitted effect of over 40% in size. Note: potency is the fitted concentration of half-maximal effect. In outline: as §2
Test [9] is described as follows: A CellTox Green Cytotoxicity Assay to monitor cytotoxicity in HepG2 cells - 0 hour (AID 1224882). Note: nearly all actives have a fitted effect of over 35% in size. The essentials: as §3
Test [10] can be described thus: A CellTox Green Cytotoxicity Assay to monitor cytotoxicity in HepG2 cells - 32 hour (AID 1224883). Note: nearly all actives have a fitted effect of over 50% in size. In outline: as §3
The nature of test [11]: A CellTox Green Cytotoxicity Assay to monitor cytotoxicity in HEK293 cells - 8 hour (AID 1224884). Note: nearly all actives have a fitted effect of over 35% in size. Note: potency is the fitted concentration of half-maximal effect. In outline: as §2
Test [12] is described as follows: qHTS RealTime-Glo MT Cell Viability Assay in HepG2 cells - 16 hour (AID 1224885). Note: nearly all actives have a fitted effect of over 50% in size. The essentials:
as §4

Test [13] in a line: qHTS RealTime-Glo MT Cell Viability Assay in HEK293 cells - 24 hour (AID 1224886). For activity change, negative = cytotoxicity: top concentration of the series differs between compounds. Note: nearly all actives have a fitted effect of over 50% in size. Note: potency is the fitted concentration of half-maximal effect. The essentials: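 HEK293 cells seeded with NanoLuc/prosubstrate reagent, rested 5 h at 37 C, then dosed and kept at 37 C up to 40 h. Nonlytic real-time luminescence from viable cells read at 0, 8, 16, 24, 32 and 40 h.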
The nature of test [14]: qHTS RealTime-Glo MT Cell Viability Assay in HEK293 cells - 8 hour (AID 1224887). For activity change, negative = cytotoxicity: top concentration of the series differs between compounds. Note: nearly all actives have a fitted effect of over 50% in size. Note: potency is the fitted concentration of half-maximal effect. The essentials: as §1
Test [15] in a line: A CellTox Green Cytotoxicity Assay to monitor cytotoxicity in HEK293 cells - 16 hour (AID 1224888). Note: nearly all actives have a fitted effect of over 35% in size. Note: potency is the fitted concentration of half-maximal effect. The essentials:
as §2

Test [16] in a line: qHTS RealTime-Glo MT Cell Viability Assay in HepG2 cells - 0 hour (AID 1224889). Note: nearly all actives have a fitted effect of over 50% in size. The essentials:
as §4

The nature of test [17]: A CellTox Green Cytotoxicity Assay to monitor cytotoxicity in HepG2 cells - 8 hour (AID 1224890). Note: nearly all actives have a fitted effect of over 45% in size. In outline:
as §3

A short description of test [18]: qHTS assay to identify small molecule antagonists of the estrogen receptor alpha (ER-alpha) signaling pathway using the BG1 cell line in the presence of 0.1 nM 17-beta-estradiol - cell viability counter screen (AID 1259241). Note: nearly all actives have a fitted effect of over 40% in size. The essentials:
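Live-cell protease activity (CellTiter-Fluor fluorescence, 30 min) was read in the same wells after VM7Luc4E2 cells had been exposed to compounds with 0.1 nM 17beta-estradiol for 22 hr at 37C.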

Test [19] can be described thus: qHTS assay to identify small molecule antagonists of the androgen receptor (AR) signaling pathway using the MDA cell line in the presence of 0.5 nM R1881 - cell viability counter screen (AID 1259242). Note: nearly all actives have a fitted effect of over 45% in size. The essentials:
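MDA-kb2 cells (human breast carcinoma, stably carrying MMTV-luciferase reporter) were exposed to compounds with 0.5 nM R1881 (final) for 16 hr at 37C, 0% CO2; viability then read as live-cell protease fluorescence (CellTiter-Fluor, 30 min) in the same wells.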

A short description of test [20]: qHTS RealTime-Glo MT Cell Viability Assay in HepG2 cells - 8 hour (AID 1224873). Note: nearly all actives have a fitted effect of over 55% in size. The essentials: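 HepG2 cells mixed with RealTime-Glo MT reagents (NanoLuc plus cell-permeant prosubstrate) were seeded at 600 cells/well, incubated 5 h at 37 C/5% CO2, then pinned with compounds in DMSO; nonlytic luminescence tracked viability during 40 h treatment.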

A number with no mark means an inactive call. Records with an inconclusive call do not appear. The source made the active and inactive calls. Calls come from the whole dose curve; as a rule, active = well fitted curve in the direction sought with a large enough effect in the repeat runs; inconclusive = weak or mixed curves; inactive = no such curve, though single readings can be large; an effect the other way counts as inactive or inconclusive.
% is set by controls: 0 for no effect and ±100 for the full control effect.

`CC1CCCCC1`: the max response in test [1] is 5.61%. In addition, the Potency entry in [2], in [3], in test [4], in test [5], in test [6] and in test [7] was “inactive” throughout. Moreover, the Potency result in [8], in [9], in [10], in test [11], in [12] and in test [13] was “inactive” throughout. Moreover, the Potency result in test [14], in test [15], in test [16], in test [17], in test [18] and in test [19] was “inactive” throughout.
Regarding `CC(C)OC(=O)c1cc(C(=O)OC(C)C)cc([N+](=O)[O-])c1`, the Potency result in test [20], in test [3], in test [4], in [6], in test [7] and in test [9] was “inactive” each time. Also, the Potency result in test [12], in [16], in [17], in test [18] and in test [19] was “inactive” throughout.
`CCCCNc1c(C(=O)OCC)c(C)nc2c1cnn2CC`: the Potency result in [20], in [2], in test [3], in [4], in test [5] and in [7] was “inactive” in each case. The Potency entry in test [8], in test [9], in [10], in test [11], in test [12] and in [15] was “inactive” each time. Further, the Potency result in test [16], in test [17], in test [18] and in [19] was “inactive” in each case. Moreover, the figures for the Potency in test [13] and in test [14] were 12 µM (active) and 13.4 µM (active), respectively.
As for `O=Nc1ccc(NO)cc1`, the Potency result in test [20], in test [2], in test [4], in test [5], in test [7] and in test [8] was “inactive” each time. Moreover, the Potency entry in [9], in [10], in test [12], in test [13], in [14] and in test [15] was “inactive” in each case. Moreover, the Potency result in test [16], in test [17], in test [18] and in [19] was “inactive” throughout.
As to `CCCCCCCC/C=C\CCCCCCCC(=O)N(C)CC(=O)O`, the Potency entry in [20], in [3], in test [4], in test [7], in test [9] and in test [12] was “inactive” throughout. Moreover, the Potency entry in [16], in [17], in test [18] and in test [19] was “inactive” throughout. Besides, the Potency is 34.7 µM (active) in test [2], 34.7 µM (active) in [8], 38.9 µM (active) in test [11] and 24.5 µM (active) in test [15].
Regarding `CCCCCCCCCCCCCCCCCO`, in [1], the max response was 0.671%. The activity change in [2] was -19.9% [at 15.8 µM, stronger effect = higher value]; in [15] it was -22.1% [at 15.8 µM, stronger effect = higher value]. The cytotoxicity increase in test [3] was 1.01% [at 15.8 µM]; in test [6], 4.05% [at 15.8 µM]; in test [8] it was -22.2% [at 15.8 µM]; in test [10], 6.48% [at 15.8 µM]; in test [11], -22.7% [at 15.8 µM]; in [17] it was 1.25% [at 15.8 µM]. Moreover, the figures for the activity change, negative = cytotoxic in [4] and in [12] were -2.69% [at 15.8 µM] and 1.76% [at 15.8 µM], respectively. The cytotoxicity in [5] was 1.75% [at 15.8 µM]; in [9], -1.06% [at 15.8 µM]. The activity change, negative = cytotoxicity in test [7] was -0.227% [at 15.8 µM]; in test [13], 0.271% [at 15.8 µM]; in [14], 2.17% [at 15.8 µM]; in test [16], -0.0873% [at 15.8 µM]; in test [18], -2.67% [at 19 µM]. Besides, the viability change, negative = cytotoxic in test [19] is -1.99% [at 19 µM].
With `COc1cccc(CCc2ccccc2OCC(CN(C)C)OC(=O)CCC(=O)O)c1` (stereo not given), the Potency entry in test [20], in test [2], in test [4], in test [7], in test [8] and in test [11] was “inactive” each time. Also, the Potency entry in [13], in test [14], in [16], in test [17], in test [18] and in test [19] was “inactive” in each case. For the same compound, the Potency in test [6] was 26.8 µM (active).
